Results: PubChem BioAssay (NCATS)
Inconclusive results are not listed. The source made the active and inactive calls. The call rests on the fitted dose curve; in most records, active means well fitted curve in the direction sought with a large enough effect; inconclusive means small, poorly fitted or top-dose-only effect, or another doubt; inactive means no such curve, though single readings can be large; an effect the other way counts as inactive or inconclusive.

Tests used:
[1] = MultiTox-Fluor Cytotoxicity Assay - LYMP1-001 - Dead Cells (AID 946); details: LYMP1-001 lymphoblastoid cells, dead-cell protease fluorescence; series mostly up to 92.2 µM
Procedure, shortened: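 LYMP1-001 lymphoblastoid cells (2500/well) treated 16 h at 37 C. Dead-cell protease cleavage of bis-AAF-R110 read at Ex/Em 485/520. Normalized to DMSO and 15 uM tetraoctylammonium bromide; AC50 from Hill fits.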

[2] = MultiTox-Fluor Cytotoxicity Assay - LYMP1-001 - Live Cells (AID 947); details: LYMP1-001 lymphoblastoid cells, live-cell protease fluorescence viability; series mostly up to 92.2 µM
[3] = Cell Viability - LYMP1-002 - Assay at 16 hr (AID 948); details: LYMP1-002 lymphoblastoid cell viability; series mostly up to 92.2 µM
Procedure, shortened: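 LYMP1-002 human lymphoblastoid cells, 2500/well; 5 hr 37 C; cpd 16 hr 37 C; CellTiter-Glo 30 min RT; luminescence (ATP). Concentration-response, Hill-fit AC50. Pos ctrl tetraoctylammonium bromide.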

[4] = MultiTox-Fluor Cytotoxicity Assay - LYMP1-002 - Live Cells (AID 955); details: LYMP1-002 lymphoblastoid live-cell protease fluorescence viability; series mostly up to 46.1 µM
Procedure, shortened: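 After 16 h compound exposure at 37 C, live LYMP1-002 lymphoblastoid cells (2500/well) were quantified by cleavage of cell-permeant GF-AFC substrate, read at 405/510 nm after 60 min. Concentration-response fitted with Hill equation for AC50.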

[5] = MultiTox-Fluor Cytotoxicity Assay - LYMP1-002 - Dead Cells (AID 960); details: LYMP1-002 lymphoblastoid cells, dead-cell protease fluorescence; series mostly up to 46.1 µM; further: nearly all actives have a fitted effect of over 60% in size
Procedure, shortened: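 Dead-cell fluorescence (Ex/Em 485/520) after 16 h compound exposure at 37 C of LYMP1-002 lymphoblastoid cells in complete medium; AC50 by Hill equation, with data scaled between DMSO and 15 uM tetraoctylammonium bromide.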

[6] = MultiTox-Fluor Cytotoxicity Assay - LYMP1-003 - Dead Cells (AID 961); details: LYMP1-003 lymphoblastoid cells, dead-cell protease fluorescence; series mostly up to 92.2 µM; further: nearly all actives have a fitted effect of over 70% in size
Procedure, shortened: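 LYMP1-003 human lymphoblastoid cells (2500/well) exposed to compound 16 h at 37 C in complete medium; dead-cell protease read with bis-AAF-R110 fluorescence (Ex/Em 485/520) after 60 min at room temperature. Normalized to DMSO and 15 uM tetraoctylammonium bromide; AC50 from Hill fit.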

[7] = MultiTox-Fluor Cytotoxicity Assay - LYMP1-003 - Live Cells (AID 962); details: LYMP1-003 lymphoblastoid cells, MultiTox-Fluor live-cell protease fluorescence; series mostly up to 92.2 µM;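 further: cytotoxic hits lower the live-cell protease signal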
Procedure, shortened: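 Live-cell protease activity (GF-AFC substrate, 405/510 nm, 60 min at room temperature) after 16 h, 37 C compound exposure of human lymphoblastoid LYMP1-003 cells; concentration-response fitted to the Hill equation for AC50.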

[8] = Cell Viability - LYMP1-003 - Assay at 24 hr (AID 963); details: LYMP1-003 lymphoblastoid cell viability; series mostly up to 92.2 µM
Procedure, shortened: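 Concentration-response qHTS: ATP loss measured by CellTiter-Glo luminescence after 24 h compound exposure at 37 C. Cells were LYMP1-003 human lymphoblastoid, 2500 per well. AC50 derived via standard Hill equation modeling.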

[9] = Cell Viability - LYMP1-003 - Assay at 40 hr (AID 964); details: LYMP1-003 lymphoblastoid viability; series mostly up to 92.2 µM; further: nearly all actives have a fitted effect of over 60% in size
Procedure, shortened: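 Viability is taken as cellular ATP, read by CellTiter-Glo luminescence after 40 h of compound exposure at 37 C. Cells: human lymphoblastoid line LYMP1-003 at 2500/well; AC50 values derived by Hill-equation fitting of concentration-response data.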

[10] = Cell Viability - LYMP2-003 (AID 965); details: LYMP2-003 lymphoblastoid cell viability; series mostly up to 92.2 µM;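 further: cells exposed to compounds for 24 h before reading; nearly all actives have a fitted effect of over 50% in size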
Procedure, shortened: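 CellTiter-Glo luminescence (cellular ATP) after 24 h compound exposure at 37 C in complete medium; 2500 cells/well, 5 h settling beforehand. Concentration-response fitted to standard Hill equation for AC50. Tetraoctylammonium bromide served as positive control.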

[11] = Cell Viability - LYMP2-004 (AID 966); details: LYMP2-004 lymphoblastoid cell viability, qHTS; series mostly up to 92.2 µM; further: nearly all actives have a fitted effect of over 65% in size
Procedure, shortened: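 AC50 values come from Hill modelling of concentration-dependent loss of intracellular ATP, measured by CellTiter-Glo luminescence. Human LYMP2-004 lymphoblastoid cells (2500/well) were exposed to compound for 24 h at 37 C.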

[12] = Cell Viability - LYMP2-005 (AID 967); details: LYMP2-005 lymphoblastoid cell viability; series mostly up to 92.2 µM
Procedure, shortened: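 Steps: seed 2500 LYMP2-005 cells/well, incubate 5 h at 37 C, add compound, incubate 24 h at 37 C, add CellTiter-Glo, wait 30 min at RT, read luminescence. Concentration-response data fitted to Hill equation for AC50.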

[13] = Cell Viability - LYMP2-009 (AID 968); details: LYMP2-009 lymphoblastoid cell viability; series mostly up to 92.2 µM; further: nearly all actives have a fitted effect of over 55% in size
[14] = Cell Viability - LYMP2-011 (AID 969); details: LYMP2-011 lymphoblastoid cells viability; series mostly up to 92.2 µM; further: nearly all actives have a fitted effect of over 60% in size
Procedure, shortened: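 Cytotoxicity qHTS with ATP content as read-out: lymphoblastoid cells (2500/well) exposed to compound for 24 h at 37 C, then luciferase luminescence measured. Concentration-response data fitted with the standard Hill equation to give AC50.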

[15] = Cell Viability - LYMP2-013 (AID 970); details: LYMP2-013 lymphoblastoid cells viability; series mostly up to 92.2 µM; further: nearly all actives have a fitted effect of over 55% in size
Procedure, shortened: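 qHTS cytotoxicity: ATP-dependent luminescence (CellTiter-Glo, 30 min room temperature) read after 24 h compound exposure at 37 C of 2500 LYMP2-013 lymphoblastoid cells per well. Concentration-response fitted with Hill equation to give AC50.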

[16] = Cell Viability - LYMP2-015 (AID 971); details: LYMP2-015 lymphoblastoid cell viability; series mostly up to 92.2 µM; further: nearly all actives have a fitted effect of over 55% in size
Procedure, shortened: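 Cytotoxicity readout: decrease in intracellular ATP (CellTiter-Glo luminescence) in 2500 LYMP2-015 lymphoblastoid cells/well after 24 h compound exposure at 37 C. Concentration-response data fitted with the standard Hill equation to give AC50.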

[17] = Cell Viability - LYMP2-017 (AID 972); details: LYMP2-017 lymphoblastoid cell viability; series mostly up to 92.2 µM; further: nearly all actives have a fitted effect of over 55% in size
Procedure, shortened: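 CellTiter-Glo luminescence (cellular ATP, 30 min RT) measured cytotoxicity after 24 hr compound treatment at 37 C. Cells were a human lymphoblastoid line, LYMP2-017, plated at 2500/well and incubated 5 hr first; concentration-response fitted with Hill equation for AC50.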

[18] = Cell Viability - LYMP2-019 (AID 973); details: LYMP2-019 lymphoblastoid cell line viability; series mostly up to 92.2 µM; further: nearly all actives have a fitted effect of over 55% in size
Procedure, shortened: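 AC50 values come from Hill-equation fits of luminescent intracellular ATP (CellTiter-Glo, 30 min, room temperature) following 24 h compound exposure at 37 C. Cells: LYMP2-019 lymphoblastoid line, 2500 per well, in complete culture medium.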

[19] = Cell Viability - LYMP2-021 (AID 974); details: LYMP2-021 lymphoblastoid cells viability; series mostly up to 92.2 µM; further: nearly all actives have a fitted effect of over 55% in size
Procedure, shortened: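 AC50 values come from Hill-equation fits to CellTiter-Glo luminescence (ATP content), read after 24 hour compound exposure at 37 C of 2500 LYMP2-021 lymphoblastoid cells/well; tetraoctylammonium bromide as positive control.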

[20] = Cell Viability - LYMP2-023 (AID 975); details: LYMP2-023 lymphoblastoid cell viability; series mostly up to 92.2 µM
Procedure, shortened: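 Intracellular ATP, read by CellTiter-Glo luminescence, reports viability after 24 hr compound exposure at 37 C. 2500 lymphoblastoid cells/well (LYMP2-023) seeded 5 hr beforehand; Hill fits give AC50; positive control tetraoctylammonium bromide.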

Measured: Potency

Cc1cccc([N+](=O)[O-])c1C(=O)O
inactive: all assays above

Nc1cccc(N)c1
inactive: all assays above

Cc1cc(C)cc([N+](=O)[O-])c1
inactive: all assays above

C=CCOC(=O)COCCC(C)C
inactive: all assays above

O=C(O)c1cccc([N+](=O)[O-])c1
inactive: all assays above

CC/C=C1/OC(=O)c2ccccc21
inactive: all assays above

CCCCN(CCO)CCCC
inactive: all assays above

CC(=O)c1ccccc1[N+](=O)[O-]
inactive: all assays above

CC(C)CCOC(=O)/C=C/c1ccccc1
inactive: all assays above

Cc1ccc(CO)cc1
not listed: [19]
inactive: all other assays above

CC(=C/C=C/C(C)=C/C=C/C=C(C)/C=C/C=C(C)/C=C/C(=O)O)/C=C/C(=O)O
not listed: [20]
inactive: all other assays above

CCOc1ccc(NC(C)=O)cc1N
inactive: all assays above

Cc1ccc2ncccc2c1
inactive: all assays above

CCC(C)(C)OC
not listed: [15] | [19] | [20]
inactive: all other assays above

Cc1ccc(C)c(O)c1
inactive: all assays above

CCCOCC(C)O (centres undefined)
not listed: [17]
inactive: all other assays above

Nc1ccccc1S(=O)(=O)O
not listed: [19]
inactive: all other assays above

O=C1CCC(=O)O1
not listed: [19]
inactive: all other assays above

Cc1c(C(=O)O)cccc1[N+](=O)[O-]
inactive: all assays above

CCCC=O
not listed: [20]
inactive: all other assays above

O=c1[nH][nH]c(=O)c2cc([N+](=O)[O-])ccc12
inactive: all assays above

O=C1NC(=O)c2cc([N+](=O)[O-])ccc21
inactive: all assays above

COCCOC(=O)c1ccccc1C(=O)OCCOC
not listed: [19]
inactive: all other assays above

Cc1cccc(C)c1O
inactive: all assays above

C[C@@H]1O[C@@H](O[C@@H]2[C@@H](O)[C@H](OCCc3ccc(O)c(O)c3)O[C@H](CO[C@@H]3O[C@H](CO)[C@@H](O)[C@H](O)[C@H]3O)[C@H]2OC(=O)/C=C/c2ccc(O)c(O)c2)[C@H](O)[C@H](O)[C@H]1O
inactive: all assays above

N#CC1(O)CCCCC1
inactive: all assays above

Cc1nc2ccc(Cl)cc2[nH]1
not listed: [20]
inactive: all other assays above

C=Cc1ccccc1C=C
inactive: all assays above
